In PubChem BioAssay:

target: Luciferin 4-monooxygenase (Photinus pyralis) (UniProt P08659); test: firefly luciferase enzyme inhibitors, primary screen, biochemical, luminescence, purified enzyme, 2006 set (AID 1141); conditions: SteadyGlo luminescence, 30 min, higher = more signal, called active from +8 up or from −8 down;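 further: cell-free assay with purified firefly luciferase at 100 ng per well in PBS; test concentration not given here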
Sequence (P08659 whole entry, looked up): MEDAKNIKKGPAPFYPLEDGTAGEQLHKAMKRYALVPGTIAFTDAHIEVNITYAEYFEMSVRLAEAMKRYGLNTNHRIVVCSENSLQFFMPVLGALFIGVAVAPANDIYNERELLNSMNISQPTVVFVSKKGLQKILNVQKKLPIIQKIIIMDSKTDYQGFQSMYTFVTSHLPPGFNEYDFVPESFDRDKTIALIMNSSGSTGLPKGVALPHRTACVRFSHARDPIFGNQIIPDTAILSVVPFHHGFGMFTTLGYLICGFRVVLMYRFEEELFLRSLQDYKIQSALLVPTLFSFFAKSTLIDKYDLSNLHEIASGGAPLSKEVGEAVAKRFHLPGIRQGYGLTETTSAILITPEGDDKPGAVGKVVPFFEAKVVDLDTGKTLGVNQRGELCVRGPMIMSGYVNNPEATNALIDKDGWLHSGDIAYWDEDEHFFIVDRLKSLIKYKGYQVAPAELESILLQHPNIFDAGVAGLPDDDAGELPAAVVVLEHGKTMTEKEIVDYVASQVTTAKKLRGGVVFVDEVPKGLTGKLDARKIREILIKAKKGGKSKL

z-score, inactive:
COCCOC(=O)N1C(=O)[C@@]2(c3cc(C#CCC(C(=O)OC)C(=O)OC)ccc31)[C@H](C(N)=O)[C@H]1C(=O)O[C@H](c3ccccc3)[C@H](c3ccccc3)N1[C@@H]2c1ccc(O)cc1 -0.878
COc1cc(OC)c(C(O)C2C=CC3C(=O)N(c4ccccc4)C(=O)C3N2Nc2ccc(C(C)C)cc2)cc1Br (stereo unspecified) -1.71
C#CCN1[C@@H](Cc2ccccc2)C(=O)O[C@H](Cc2ccccc2)[C@@H]1/C=C/C1CC1 -0.415
CN(C)CCCNC(=O)[C@@H]1c2ccccc2C(=O)N(Cc2ccccc2C(F)(F)F)[C@H]1c1ccc(CO)cc1 -1.13
COc1ccc([Si](C)(C)[C@H]2[C@H](CCO)O[C@@]3(C(=O)N(Cc4ccc(NC(=O)[C@H](C)O)cc4)c4ccccc43)[C@@H]2C)cc1 -0.234
CCOC(=O)C[C@H]1[C@H](OC(=O)c2ccccc2-c2ccccc2)[C@@H](NC(=O)c2ccc3ccccc3c2)c2cc(OCCCO)ccc2N1C(=O)Cc1ccc(OC)cc1 -0.146
COCCCN1C(=O)[C@@]2(c3ccc([N+](=O)[O-])cc3)CC(=O)N(CC34CC5CC(CC(C5)C3)C4)[C@@H]2c2ccc(CO)cc21 -0.844
C=C1C(=O)C=C2CN(C(=O)c3ccccc3)[C@@](Cc3ccc(OC)cc3)(C(=O)OC)[C@@H]12 3.22
C=CCNC(=O)[C@H]1[C@@H]2C(=O)O[C@@H](c3ccccc3)[C@@H](c3ccccc3)N2[C@@H](c2ccc(OCCO)cc2)[C@]12C(=O)Nc1ccccc12 -0.0907
COCCOC(=O)N1C(=O)[C@@]2(c3ccccc31)[C@H](c1ccc(O)cc1)N1[C@H](c3ccccc3)[C@H](c3ccccc3)OC(=O)[C@H]1[C@@H]2C(=O)N1CCCCCCC1 0.171
C[N+](C)(C)CCCCNC(=O)[C@H]1C[C@H]2C(=O)N[C@@H](Cc3ccccc3)C(=O)N2[C@H]1c1cccc(OCCO)c1 -0.598
CC(C)[Si](C#CCCc1ccccc1)(O[C@H](c1ccccc1)c1cn(Cc2ccccc2)nn1)C(C)C 0.898
COc1ccc([Si](C)(C)[C@@H]2[C@@H](CC(=O)N3Cc4ccccc4C[C@H]3CO)O[C@]3(C(=O)N(Cc4cccc(N5CCOC5=O)c4)c4ccccc43)[C@H]2C)cc1 0.274
CN1C(=O)[C@@H]2[C@@H](CC(COc3ccccc3)=C3[C@@H](CCc4ccccc4)OB(O)C[C@@H]32)C1=O -0.326
COc1cc(C(O)C2C=CC3C(=O)N(c4ccccc4)C(=O)C3N2Nc2ccccc2F)cc(OC)c1OC (stereo unspecified) -0.397
CCCCN1CC=CC23O[C@@H]4/C=C\CCCOC(=O)C4[C@H]2C(=O)N(C(CO)C(C)C)[C@@H]3C1=O (stereo partly specified) -0.0573
O=C1N(CCS(=O)(=O)c2ccccc2)c2ccccc2C[C@]12N=C(c1ccc(OCCCO)cc1)O[C@@H]2c1ccccc1 -0.889
O=C1NC(=O)C2C1C=CC(C(O)c1ccc([N+](=O)[O-])cc1)N2Nc1ccccn1 (stereo unspecified) -1.48
O=C1[C@H]2C=C(I)[C@H](C[C@@H]2OCCCCCCO)[C@@]12CO2 0.683
CN(C)C(=O)[C@]1(Cc2ccccc2)N=C(c2ccc(OCCCO)cc2)O[C@@H]1c1ccccc1CN=[N+]=[N-] 0.361
Cc1ccc(C(C)CC(O)C2C=CC3C(=O)N(C)C(=O)C3N2Nc2ccccc2)o1 (stereo unspecified) 0.226
CCCCCCc1nc(-c2ccc(-c3ccc(Cl)c(Cl)c3)o2)cc2c1[Si](C(C)C)(C(C)C)OC2 -5.02
CC1CC/C=C\[C@H]2OC34C=CCN(c5ccc(Cl)cc5)C(=O)[C@H]3N(CCCCCCO)C(=O)[C@]4(C)C2C(=O)O1 (stereo partly specified) -1.55
C=C(CCCC)/C(=C/C[C@H](OC(=O)c1ccncc1)c1cccc(OCCO)c1)c1cnc2ccccc2c1 -0.78
C[C@@H]1ON(c2ccccc2)[C@H](c2ccccc2)[C@H]1C(=O)O -0.0018
CCOC(=O)C1=CC[C@@H](c2ccc(OC)cc2)N(S(=O)(=O)c2ccc(C)cc2)[C@H]1CC 1.24
COC(=O)[C@@]1(Cc2ccc(OC)cc2)[C@H]2c3cc(C(=O)N(C)C)[nH]c3C[C@H]2CN1C(=O)c1ccccc1 0.0806
CCCCC(O)C1C=CC2C(=O)N(c3ccccc3)C(=O)C2N1Nc1ccccc1 (stereo unspecified) 0.438
CC(C)OC(=O)CC(=O)CC(O)c1cccc([N+](=O)[O-])c1 (stereo unspecified) 1.9
O=C1NC(=O)C2C1C=CC(C(O)c1ccc(B(O)O)cc1)N2Nc1ccc(Cl)cc1Cl (stereo unspecified) -0.63
O=C1c2ccccc2[C@@]2(Cc3ccccc3N(Cc3ccccc3)C2=O)[C@H](c2ccc(CO)cc2)N1Cc1ccccc1Cl 1.3
CO[C@H]1O[C@H](CO)[C@@H](OC(=O)Nc2ccccc2)[C@H](OC(=O)Nc2ccccc2)[C@H]1OC(=O)Nc1ccccc1 1.15
COCCCNC(=O)[C@@]1(CCS(=O)(=O)c2ccccc2)COC(c2ccc(OCCCO)cc2)=N1 -0.0482
COc1ccc(C(O)C2C=CC3C(=O)NC(=O)C3N2Nc2ccc(Cl)cc2Cl)c2ccccc12 (stereo unspecified) -1.93
O=C1C[C@@](C(=O)O)(c2ccc([N+](=O)[O-])cc2)[C@@H](c2ccc(CO)cc2)N1C1CCCCC1 -1.81
CC(C)(C)N1CC=CC23O[C@@H]4/C=C\CCCOC(=O)C4[C@H]2C(=O)N(CCCCCO)[C@@H]3C1=O (stereo partly specified) 0.215
